# Experimental data reported in the supplement of paper PMC8728848.
# Only a selection was taken, and the strongest signals are over-represented in it overall.
# Legend:
# Assay in all cases: glycan array binding signal (z-score within array); higher = stronger binding
# Details in all cases: glycan notation: IUPAC condensed, linker removed
# [1] = molecular target: Neu5Gc(a2-8)Neu5Gc(a2-6)Gal(b1-4)GlcNAc
# Outline: (§1)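 The binding signal is a Z-score computed within each array and averaged over linkers. Arrays of the same protein sequence at different concentrations or buffers were also averaged together. Data originate from 3228 arrays in the Consortium for Functional Glycomics database, kept only where the protein sequence was available.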
# [2] = molecular target: Fuc(a1-2)Gal(b1-3)GalNAc(a1-3)[Fuc(a1-2)]Gal(b1-4)GlcNAc
# Outline: as §1
# [3] = molecular target: Fuc(a1-2)Gal(b1-3)[Fuc(a1-4)]GlcNAc
# Outline: as §1
# [4] = molecular target: Fuc(a1-2)Gal(b1-4)Glc
# Outline: as §1
# [5] = molecular target: Fuc(a1-2)Gal(b1-4)GlcNAc(b1-2)[Fuc(a1-2)Gal(b1-4)GlcNAc(b1-4)]Man(a1-3)[Fuc(a1-2)Gal(b1-4)GlcNAc(b1-2)Man(a1-6)]Man(b1-4)GlcNAc(b1-4)GlcNAc
# Outline: as §1
# [6] = molecular target: Fuc(a1-2)[Gal(a1-3)]Gal
# Outline: as §1
# [7] = molecular target: Fuc(a1-2)[Gal(a1-3)]Gal(b1-3)GlcNAc(b1-2)Man(a1-3)[Fuc(a1-2)[Gal(a1-3)]Gal(b1-3)GlcNAc(b1-2)Man(a1-6)]Man(b1-4)GlcNAc(b1-4)GlcNAc
# Outline: as §1
# [8] = molecular target: Fuc(a1-2)[GalNAc(a1-3)]Gal(b1-4)[Fuc(a1-3)]GlcNAc(b1-3)GalNAc
# Outline: as §1
# [9] = molecular target: Fuc(a1-2)[GalNAc(a1-4)]Gal(b1-4)GlcNAc
# Outline: as §1
# [10] = molecular target: Fuc(a1-3)[Gal(b1-4)]GlcNAc(b1-2)Man(a1-3)[Fuc(a1-3)[Gal(b1-4)]GlcNAc(b1-2)Man(a1-6)]Man(b1-4)GlcNAc(b1-4)[Fuc(a1-6)]GlcNAc
# Outline: as §1
# [11] = molecular target: Fuc(a1-3)[Gal3S(b1-4)]GlcNAc6S
# Outline: as §1
# [12] = molecular target: Gal(a1-2)Gal
# Outline: as §1
# [13] = molecular target: Gal(a1-3)Gal(b1-4)Glc
# Outline: as §1
# [14] = molecular target: Gal(a1-3)Gal(b1-4)GlcNAc(b1-2)Man
# Outline: as §1
# [15] = molecular target: Gal(a1-3)Gal(b1-4)GlcNAc(b1-2)Man(a1-3)[Gal(a1-3)Gal(b1-4)GlcNAc(b1-2)Man(a1-6)]Man(b1-4)GlcNAc(b1-4)GlcNAc
# Outline: as §1
# [16] = molecular target: Gal(a1-3)[Gal(a1-4)]Gal(b1-4)GlcNAc
# Outline: as §1
# [17] = molecular target: Gal(a1-4)Gal(b1-4)GlcNAc(b1-2)Man(a1-3)[Gal(a1-4)Gal(b1-4)GlcNAc(b1-2)Man(a1-6)]Man(b1-4)GlcNAc(b1-4)GlcNAc
# Outline: as §1
# [18] = molecular target: Gal(b1-3)GalNAc(a1-3)[Fuc(a1-2)]Gal(b1-4)GlcNAc
# Outline: as §1
# [19] = molecular target: Gal(b1-3)GlcNAc(b1-3)Gal(b1-3)GlcNAc
# Outline: as §1
# [20] = molecular target: Gal(b1-3)GlcNAc(b1-3)Gal(b1-4)GlcNAc(b1-6)[Gal(b1-3)GlcNAc(b1-3)]Gal(b1-4)Glc
# Outline: as §1
# [21] = molecular target: Gal(b1-3)GlcNAc(b1-6)Gal(b1-4)GlcNAc
# Outline: as §1
# [22] = molecular target: Gal(b1-3)[Fuc(a1-4)]GlcNAc
# Outline: as §1
# [23] = molecular target: Gal(b1-4)GalNAc(a1-3)[Fuc(a1-2)]Gal(b1-4)GlcNAc
# Outline: as §1
# [24] = molecular target: Gal(b1-4)GlcNAc(b1-2)Man(a1-3)Man(b1-4)GlcNAc(b1-4)GlcNAc
# Outline: as §1
# [25] = molecular target: Gal(b1-4)GlcNAc(b1-2)Man(a1-3)[GlcNAc(b1-4)][Gal(b1-4)GlcNAc(b1-2)Man(a1-6)]Man(b1-4)GlcNAc(b1-4)GlcNAc
# Outline: as §1
# [26] = molecular target: Gal(b1-4)GlcNAc(b1-3)Gal(b1-4)GlcNAc(b1-3)Gal(b1-4)GlcNAc(b1-3)Gal(b1-4)GlcNAc(b1-2)Man(a1-3)[Gal(b1-4)GlcNAc(b1-3)Gal(b1-4)GlcNAc(b1-3)Gal(b1-4)GlcNAc(b1-3)Gal(b1-4)GlcNAc(b1-2)Man(a1-6)]Man(b1-4)GlcNAc(b1-4)GlcNAc
# Outline: as §1
# [27] = molecular target: Gal(b1-4)GlcNAc(b1-3)[Fuc(a1-3)GlcNAc(b1-6)]Gal(b1-4)Glc
# Outline: as §1
# [28] = molecular target: Gal3S(b1-3)GalNAc
# Outline: as §1
# [29] = molecular target: Gal3S(b1-4)Glc
# Outline: as §1
# [30] = molecular target: Gal6S(b1-3)GlcNAc
# Outline: as §1
# [31] = molecular target: Gal6S(b1-3)GlcNAc6S
# Outline: as §1
Binder,glycan array binding signal (z-score) [1],glycan array binding signal (z-score) [2],glycan array binding signal (z-score) [3],glycan array binding signal (z-score) [4],glycan array binding signal (z-score) [5],glycan array binding signal (z-score) [6],glycan array binding signal (z-score) [7],glycan array binding signal (z-score) [8],glycan array binding signal (z-score) [9],glycan array binding signal (z-score) [10],glycan array binding signal (z-score) [11],glycan array binding signal (z-score) [12],glycan array binding signal (z-score) [13],glycan array binding signal (z-score) [14],glycan array binding signal (z-score) [15],glycan array binding signal (z-score) [16],glycan array binding signal (z-score) [17],glycan array binding signal (z-score) [18],glycan array binding signal (z-score) [19],glycan array binding signal (z-score) [20],glycan array binding signal (z-score) [21],glycan array binding signal (z-score) [22],glycan array binding signal (z-score) [23],glycan array binding signal (z-score) [24],glycan array binding signal (z-score) [25],glycan array binding signal (z-score) [26],glycan array binding signal (z-score) [27],glycan array binding signal (z-score) [28],glycan array binding signal (z-score) [29],glycan array binding signal (z-score) [30],glycan array binding signal (z-score) [31]
Mermaid1 (Stilbonema majum) (protein) MGSSHHHHHHSSGLVPRGSHMAASGWLRSPQGTVVKLYRRSLSWSKADEFCKDVDGRLVVDRTADMHLFLIKNVLKEKKSRVWVGLRRTAPHSRTWIWSDGTRQNEDDLDANLWLRDEPNDAAGEEECALFMYSPWEKAWGLNDYLCRGGCRSYQFICEKWIR,0.03,–,–,–,–,–,–,–,–,–,–,–,–,–,–,–,–,–,–,–,–,–,–,–,–,–,–,–,–,–,–
PX9961KLbvu-535-38-535 (Bacteroides vulgatus) (protein) DKAYTDAESYTKGLHKIYSVWALSGQDGSSSSDISGLDAGNTALLRCWWTLQEQPTDEMKNAWNDAWCTEVNYMTWTTNKVEPIEGVYQRCMYIVALVNEFLKNIPNAPESIDKESYIAQARFNRAFAYYVLMDMFALPPFITEKNYSIEPAPLSREDLFNWIEAELNEIKPNLPSPRSEYGVADQAVASALLARMYLNAEIYTGKARYTECINACNEVIKAGYQLADNYADLFKADNGENPDTKKEIIYPIIFDGDKTQSWGMAAIIIGARGAEDKDVLLAHSGVDQGWAGFRATSNLVHLFDFQNDEEPKASEIQDKRGIFYDKGRSIDITSSVSGTFETEGWSVFKFSNLNSNGQPGKNTLWVDTDFPMFRLGDIYLMYAEAVARGGEGSKASAVEYINALRKRAYGDDKHNISENWLEENNFRNLLDERGRELYWEGIRRTDLVRFDLLTSGSYTWDFKGGINTGVGVNKRYNVYPIPVTDLTVNGNLQQNEGY,–,-0.462,-0.042,-0.031,2.87,1.72,0.16,-0.162,-0.165,-0.392,-0.054,-0.938,-0.366,-0.783,-0.391,2.6,2.35,-0.06,-0.549,-0.446,-0.398,-0.123,-0.291,0.158,-0.249,1.57,-0.046,-0.326,1.38,0.63,1.44
